# Assay results from PubChem BioAssay AID602399 (Sanford-Burnham Center for Chemical Genomics, 2012).
# Hit rate of the full screen: of about 360,000 compounds, about 2,800 (0.78%) were called active. Many of the other results were omitted from the sample, so actives are more common in it than they were. A number with no mark means an inactive call. Rule as the data show it: active = inhibition above about 26%; inactive = the rest.
# Test system: Nicotinate-nucleotide adenylyltransferase NadD (Staphylococcus aureus N315)
# Test: S. aureus NadD enzyme activity blockers – biochemical, colorimetric, uHTS, primary screen (AID 602399)
# Conditions: purified NadD enzyme, colorimetric absorbance read-out; at 20 µM; active compounds read high
row,Compound,inhibition
1,Cc1cc(Br)cn2c(Cc3ccsc3)c(-c3ccc(C#N)cc3)nc12,-0.162%
2,O=C(c1cccc(F)c1)N1CCN(c2ccc([N+](=O)[O-])c(N3CCCCC3)c2)CC1,-9.3%
3,Cc1cccc(-c2oc3ccc(-c4ccc5c(c4)OCO5)cc3c2C#Cc2cncn2C)c1,26.9%
4,CCOC(=O)c1sc(=NC(=O)c2ccc(Br)cc2)n(C)c1C,-0.0934%
5,COc1ccc([N+](=O)[O-])cc1NC(=O)c1ccc(N(Cc2ccccc2C)S(C)(=O)=O)cc1,11%
6,CSCC[C@H](NC(=O)NCCc1ccc(F)cc1)C(=O)O,-3.24%
7,Cc1ccc(C(=O)N/C(=C/c2ccc(-c3cccc([N+](=O)[O-])c3)o2)C(=O)NCCCN(C)C)cc1,-9.94%
8,COC(C[C@@H]1O[C@@H]1C(=O)[C@@H](C)OCc1ccccc1)OC,-1.07%
9,COc1ccc(Cl)cc1-n1c(=S)sc2c(=O)n(-c3ccc(F)cc3)c(SCC(=O)O)nc21,-1.15%
10,COc1ccc(NC(=O)C2CCC(CNc3c(N4CCCCC4)c(=O)c3=O)CC2)c(OC)c1 (stereo unspecified),1.77%
11,Cc1ccc(CSCC2Nc3ccc(C(=O)N4CCN(c5ccc(F)cc5)CC4)cc3NC2=O)cc1 (stereo unspecified),73.7% (active)
12,O=C(NCc1ccncc1)c1ccc(NS(=O)(=O)c2cccc([N+](=O)[O-])c2)cc1,-1.63%
13,COC(=O)c1cn(C)c2ccc(S(=O)(=O)N3CC(C)CC(C)C3)cc2c1=O (stereo unspecified),0.79%
14,C/C(=N\NC(=O)c1cc(-c2ccc(O)cc2)nc2ccccc12)c1cccnc1,5.99%
15,COc1ccc2oc(=O)cc(CN3CCOCC3)c2c1,0.645%
16,Cc1ccc(NS(=O)(=O)c2ccc(N/N=C/c3ccccc3OCC(=O)O)c([N+](=O)[O-])c2)c(C)c1,37.4% (active)
17,Cc1nc(CC(=O)NNS(=O)(=O)c2ccc(F)c(Cl)c2)cs1,-1.28%
18,Cc1ccc(S(=O)(=O)N2CCN(C(=O)COC(=O)/C=C/c3cccc(Cl)c3)CC2)c(C)c1,-1.3%
19,COC(=O)COc1ccc2c(c1C)O/C(=C\c1ccco1)C2=O,-6.79%
20,O=C(CC1SC(=Nc2ccccc2)N(Cc2ccccn2)C1=O)Nc1cccc(Cl)c1 (stereo unspecified),7.98%
21,COC(=O)c1cc(Oc2ccc(S(=O)(=O)N3CCOCC3)cc2[N+](=O)[O-])cc(C(=O)OC)c1,1.67%
22,Cc1nccc(-c2ccc(-n3c(C)ccc3C)cc2)n1,3.88%

row,Compound,inhibition
1,CCn1c(SCC(=O)N/N=C/c2ccccc2OCC(=O)O)nnc1-c1ccc(C(C)(C)C)cc1,5.5%
2,COC(=O)c1c(NC(=O)COc2ccc(Cl)cc2Cl)sc2c1CC(C)(C)NC2(C)C,-5.59%
3,C/C(N)=C(/C#N)C(=O)COC(=O)C1CCN(C(=O)c2ccc(Cl)cc2)CC1,-7.06%
4,Cc1cc(C(=O)N/N=C/c2ccc(O)c([N+](=O)[O-])c2)c(C)n1-c1ccc(F)cc1,33.3% (active)
5,Cc1cccc(CCNS(=O)(=O)c2ccc3c(c2)NC(=O)CO3)c1,-0.563%
6,COc1ccc2c(-c3ccccc3)cc(SCC(=O)N(C)C3CCS(=O)(=O)C3)nc2c1 (stereo unspecified),-1.73%
7,CC(=O)Nc1cc(-c2ccc(N3CCN(C)CC3)cc2)cn2c(-c3ccc(F)cc3)cnc12,0.533%
8,Cc1c(C(=O)OCC(=O)N(CCC#N)c2ccccc2)oc2c1ccc1ccccc12,-4.25%
9,Brc1cnc(N2CCCC2)nc1N1CCCCC1,-5%
10,COc1cc(Cl)c(C)cc1NC(=O)[C@@H]1CCCN1C(=O)c1cccs1,-0.625%
11,C#CCOCCOCCOCCNc1nc(N2CCN(C(=O)CCCCCCCCCCNC(=O)Cn3cc(CCCCCN)nn3)CC2)nc(N2CCN(C(=O)CCCCCCCCCCNC(=O)[C@H](CO)n3cc(CCCSC)nn3)CC2)n1,46.8% (active)
12,COc1cccc(CN(C)C(=O)CC[C@H]2O[C@@H](n3cnc4c(NC(=O)c5ccccc5)ncnc43)[C@H](O)[C@@H]2O)c1,-1.41%
13,COC(=O)c1ccc2nc(-c3ccc(C)cc3)c(Cc3ccc(OC)cc3C)n2c1,31.6% (active)
14,Cc1ccc(N2C(=O)S/C(=C/c3cn(C)c4ccccc34)C2=O)cc1,2.76%
15,COCCNC(=O)CN(Cc1ccco1)C(=O)CCC(=O)Nc1nccs1,-5.06%
16,Cc1[nH]c2ccccc2c1SCC(=O)Nc1nccs1,-2.1%
17,Cc1ccccc1OCC(=O)N(Cc1cccc(F)c1)C1CCS(=O)(=O)C1 (stereo unspecified),-3.33%
18,Cc1cc(C)c2c(c1)cc(C)c1nnc(SCC(=O)Nc3cc(C)on3)n12,0.406%
19,C=CCCC(=O)Nc1nc(C)c(-c2csc(Nc3ccc(Cl)cc3)n2)s1,12.2%
20,Cc1cccn2c(CN(C)C3CCCc4ccccc43)c(C(=O)N3CCOCC3)nc12 (stereo unspecified),-3.79%
21,Cc1cccc(C(=O)Nc2ccc(C(=O)/C=C/c3cccs3)cc2)c1,18.5%
22,Cc1noc(/C=C/c2ccco2)c1S(=O)(=O)N1CCC(C(=O)N2CCc3ccccc32)CC1,31.6% (active)

row,Compound,inhibition
1,CCOc1ccccc1C1CC(c2ccc(Cl)cc2)Nc2nc(N)nn21 (stereo unspecified),9.48%
2,CCCCCCC(=O)Nc1nc(C)c(-c2csc(Nc3cc(Cl)ccc3OC)n2)s1,33% (active)
3,O=S(=O)(NN=C1CCCCCCC1)c1ccc(Br)cc1,-0.0867%
4,Cc1nn(CC(=O)Nc2ccc3c(c2)nc(CN2CCCCC2)n3C)c(=O)c2ccccc12,-0.187%
5,CCOc1ccc2nc(C(=O)N3CCCC(C)C3)sc2c1 (stereo unspecified),-8.67%
6,C/C(=N\NC(=O)c1ccc(NS(=O)(=O)c2cccs2)cc1)c1ccc2ccccc2c1,11.2%
7,O=C(NCc1cccnc1)c1cnc2ccccc2n1,1.99%
8,Cc1noc(C)c1COC(=O)c1cc2ccccc2cc1O,-3.66%
9,CC1=CC(=O)C=CC1(C)C(Cl)(Cl)Cl (stereo unspecified),4.28%
10,Cc1ccc2nc(/C(C#N)=C\c3ccc(OC(=O)c4cccs4)cc3)[nH]c2c1,40.4% (active)
11,CCCc1cc(=O)[nH]c(SCC(=O)Nc2sc3c(c2C#N)CCCC3)n1,0.874%
12,CCOc1ccc(S(=O)(=O)N2CCCCC2)cc1NC(=O)CN1CCCC1c1cccs1 (stereo unspecified),5.31%
13,CCOc1ccccc1Nc1nnc(SCc2ccc(C(=O)OC)o2)s1,-2.72%
14,O=[N+]([O-])c1ccc(Oc2ccc(F)cc2Br)c2ccncc12,4.81%
15,CCN(C(=O)CN1CCN(Cc2ccccc2)CC1)c1c(N)n(Cc2ccccc2)c(=O)[nH]c1=O,-5.19%
16,CCCCC(=O)Nc1nc(C)c(-c2csc(Nc3ccc(Cl)cc3)n2)s1,20.5%
17,CC1CC(C)CN(C(=O)CCNC(=O)Cn2cnc3ccccc3c2=O)C1 (stereo unspecified),-4.11%
18,CC(C)c1ccc2c(c1)c(SC(C)(C)C)c(CC(C)(C)C(=O)O)n2Cc1ccc(Cl)cc1,31.8% (active)
19,O=C(c1ccc(C(F)(F)F)cc1)N1CCC(=O)N([C@H](COCc2ccccc2)Cc2ccccc2)CC1,-5.31%
20,O=C1CCCN1C(=O)COc1ccc([N+](=O)[O-])cc1,0.0869%
21,Cc1cc(C(=O)NNS(=O)(=O)c2ccccc2C(F)(F)F)nn1C(C)(C)C,-0.0808%
22,O=C(CNC(=O)c1ccc2ccccc2c1)Nc1ncccc1O,6.33%

row,Compound,inhibition
1,CCOC(=O)/C=c1\s/c(=C\c2ccc(C#N)cc2)c(=O)n1CC(=O)Nc1cccc(C)c1C,32.6% (active)
2,CC(Oc1cccc(Cl)c1)C(=O)NC1CC(C)(C)NC(C)(C)C1 (stereo unspecified),-1.75%
3,CC1(C(=O)NCc2ccc3c(c2)OCO3)CCN1C(=O)Cc1cccc2ccccc12 (stereo unspecified),-4.65%
4,NS(=O)(=O)c1ccc(NC(=O)COC(=O)CCc2c[nH]c3ccccc23)cc1,-1.06%
5,S=c1[nH]nc(-c2cc(-c3ccccc3)n[nH]2)n1/N=C/c1c2ccccc2cc2ccccc12,49.4% (active)
6,Cc1ccc(Cn2nnc3c(=O)[nH]c(C4CCN(S(=O)(=O)/C=C/c5ccccc5)CC4)nc32)cc1,31.1% (active)
7,NNC(=O)c1cccc(COCC(F)(F)C(F)F)c1,10.9%
8,COC(=O)c1sccc1NC(=O)CC1C(=O)NCCN1C(=O)Nc1ccc(F)cc1F (stereo unspecified),-5.08%
9,O=C(CSc1nnc(COc2ccc(Cl)cc2)n1Cc1ccco1)N1CCNC1=O,4.26%
10,CNC(=O)c1ccsc1NC(=O)c1ccc(S(=O)(=O)N2CCc3ccccc32)cc1,11.7%
11,COc1cccc(OCc2cc(/C=N/NC(=O)c3nc(Cl)c(Cl)c(N)c3Cl)ccc2OC)c1,45.5% (active)
12,CCOCCCN1C(=O)C2C(C(=O)Nc3ccc(OCC)cc3)C3C=CC2(O3)C1C(=O)NC1CCCCC1 (stereo unspecified),-6.7%
13,c1ccc2c(c1)OC1OC2Oc2ccccc21,-4.86%
14,COc1cccc(/C=C/c2ccc3ccccc3n2)c1OC(C)=O,-5.51%
15,CC(C)C(NC(=O)c1c(F)cccc1F)C(=O)NCc1ccncc1 (stereo unspecified),-4.3%
16,COc1ccc(C(=O)NNc2cc(C)nc(NNC(=O)c3ccc(OC)cc3)n2)cc1,3.2%
17,Cc1cccc(C)c1NC(=O)C1(C)c2cccc[n+]2CC(=O)N1Cc1cccs1 (stereo unspecified),6.36%
18,CS(=O)(=O)N(CC(=O)N1CCCCCC1)c1cccc(Cl)c1Cl,-9.97%
19,c1ccc(-c2nccc(-c3ccc(-n4cnc5ccccc54)cc3)n2)nc1,65.6% (active)
20,Cc1c(C#N)c(NC(=O)c2ccccc2)n(Cc2ccccc2)c1C,-5.49%
